Data: PubChem BioAssay AID2156 (Johns Hopkins Ion Channel Center, 2009)
Out of some 310,000 compounds screened, about 3,400 (1.1%) were called active.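 Rule for the calls: active = fluorescence ratio B-score at most minus 3 library SDs, with starting brightness B-score within 2 library SDs (cut at about -5.5 in these data); inactive = the rest, inconclusive results apart.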 This excerpt belongs to a sample that is enriched for actives. Peptide text beside a SMILES is read from it. * marks the point of attachment. OPac = O=C(CO*)c1ccccc1; Bz = O=C(c1ccccc1)*

target: Potassium voltage-gated channel subfamily KQT member 2 (Rattus norvegicus) (UniProt O88943); assay: KCNQ2 channel blockers in CHO-K1 cells – cell-based, FluxOR thallium flux, B-score, primary screen (AID 2156); conditions: 20 min, at 10 µM; hits give low values
Sequence (O88943 whole entry, looked up): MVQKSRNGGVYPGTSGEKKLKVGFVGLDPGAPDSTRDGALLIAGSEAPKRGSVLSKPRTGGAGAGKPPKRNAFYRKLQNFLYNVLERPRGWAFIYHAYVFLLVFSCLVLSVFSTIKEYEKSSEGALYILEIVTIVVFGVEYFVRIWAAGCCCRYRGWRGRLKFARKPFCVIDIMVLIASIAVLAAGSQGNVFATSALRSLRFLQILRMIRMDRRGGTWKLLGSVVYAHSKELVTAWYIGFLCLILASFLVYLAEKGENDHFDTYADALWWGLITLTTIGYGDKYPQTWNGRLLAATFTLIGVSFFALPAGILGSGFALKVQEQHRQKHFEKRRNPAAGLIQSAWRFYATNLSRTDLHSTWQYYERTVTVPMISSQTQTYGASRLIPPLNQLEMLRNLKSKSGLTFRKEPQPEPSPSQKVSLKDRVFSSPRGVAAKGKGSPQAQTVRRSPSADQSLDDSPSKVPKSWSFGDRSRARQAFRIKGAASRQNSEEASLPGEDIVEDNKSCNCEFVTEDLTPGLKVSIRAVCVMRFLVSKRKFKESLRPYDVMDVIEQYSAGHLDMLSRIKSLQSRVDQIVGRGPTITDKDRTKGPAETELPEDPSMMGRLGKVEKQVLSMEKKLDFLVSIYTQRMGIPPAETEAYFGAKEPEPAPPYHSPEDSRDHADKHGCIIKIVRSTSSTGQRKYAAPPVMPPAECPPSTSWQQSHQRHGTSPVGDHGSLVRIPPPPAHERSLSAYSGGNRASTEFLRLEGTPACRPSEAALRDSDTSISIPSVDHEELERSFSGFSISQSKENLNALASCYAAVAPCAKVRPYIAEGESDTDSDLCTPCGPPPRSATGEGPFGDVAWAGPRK

B-score, inactive:
COC(=O)[C@@]12CCCN1[C@H](c1ccc(-c3ccc(F)cc3)c(OC)c1)[C@H]1C(=O)N(C)C(=O)[C@H]12
COc1ccc(C2CC(c3cccs3)=NN2C(=O)COC(=O)c2cc3ccccc3cc2O)cc1OC (configuration not stated)
CCCCn1c(N)c(N(CC(C)C)C(=O)C2CSC3(C)CCC(=O)N23)c(=O)[nH]c1=O (configuration not stated) -1.75
COc1ccc(Cl)cc1NC(=O)CN(C)C(=O)c1cc2ccccc2cc1OC -1.83
O=C(Nc1cccc(F)c1)[C@@H]1CCCN1 -0.48
COc1ccc(OC(C)C(=O)NCCc2nc3ccccc3[nH]2)cc1 (configuration not stated)
COc1ccccc1CNC(=O)CSc1nc(=O)n(Cc2ccncc2)c2c1CCC2 -0.12
O=C(NCCCN1CCCC1=O)c1cccc(S(=O)(=O)NCc2ccccc2)c1 -0.85
CCOC(=O)c1c(NC(=S)NC)sc2c1CCCC2
CCN(CC(=O)Nc1ccc(NC(C)=O)cc1)C(=O)C1CC(=O)N(Cc2ccc(C)cc2)C1 (configuration not stated) -0.36
CC12CCC(=O)N1C(C(=O)Nc1ccc(F)c(F)c1F)CS2 (configuration not stated)
CCOC(=O)c1c(NC(=O)CCC(=O)NCc2ccco2)sc2c1CCCC2
COc1ccc(C2CC(c3cccs3)=NN2C(=O)CCC(=O)O)cc1OC (configuration not stated)
CCN1CCN(c2ccc(S(=O)(=O)N3CCCCC3)cc2NC(=O)c2cccc(NC(C)=O)c2)CC1
O=C(CCCN1C(=O)/C(=C/c2ccco2)SC1=S)Nc1ccccc1 -0.39
Cc1ccc(C(=O)NNC(=O)C(C)Oc2ccc3ccccc3c2)o1 (configuration not stated)
CCOc1ccc(C(CC(=O)O)NC(=O)Cc2ccccc2)cc1OC (configuration not stated) -0.84
Cc1ccc(-c2nnc(C)c(N3CC(C)OC(C)C3)n2)cc1 (configuration not stated) -0.19
Cc1cc(C)c(-c2csc(NC(=O)CCCc3nc4ccccc4c(=O)[nH]3)n2)c(C)c1
CC(=O)Nc1cccc(C(=O)OCC(=O)NCc2cc(C)c(O)c(C)c2)c1
Brc1cnc2ccccc2c1N1CCCCC1
O=C(CNC(=O)c1ccccc1)NCC(=O)OCC(=O)c1ccccc1 (Bz-Gly-Gly-OPac)
O=C(Nc1nc(-c2ccco2)c(-c2ccco2)s1)c1ccco1 -3.35
CCOc1ccc2c(c1)C(c1ccc(C)cc1)=NNC(c1ccc(C)cc1)=N2 -1.45
CCOC(=O)c1c(NC(=O)Cn2nc(C(F)(F)F)cc2C)sc2c1CCC2 -0.09
COc1cccc(CNc2nc3nc4c(c(=O)n3[nH]2)CCC4)c1
CCCCn1c(N)c(N(CC(C)C)C(=O)c2cnc(C)cn2)c(=O)[nH]c1=O
Cc1ccc(-c2csc(NC(=O)C3=COCCO3)n2)cc1C -0.1
O=C(COC(=O)c1cccc(Cl)c1)Nc1ccc2[nH]c(=O)[nH]c2c1
CCC(O)C1CCN(Cc2cn(-c3ccc(OC)cc3)nc2-c2cccc(F)c2)CC1 (configuration not stated)
O=C(COC(=O)Cn1[nH]c(=O)c2ccccc2c1=O)Nc1c(Cl)cccc1C(F)(F)F
O=C(CSc1nc2ccccc2o1)N1c2ccccc2Sc2ccc(Cl)cc21 -3.87
Cc1ccc(NC(=O)NC(=O)N(C2CCCCC2)S(=O)(=O)c2ccccc2)cc1 -1.57
CCn1c(SC(C)C(=O)Nc2ccc(N3CCOCC3)cc2)nnc1-c1ccco1 (configuration not stated)
CCOn1c(SC(C)C)nc2ccccc2c1=O -2.44
Cc1ccc(OCCNC(=O)CCNS(=O)(=O)c2ccc(Br)cc2)cc1
COc1ccccc1NC(=O)C(C)OC(=O)c1ccc(-n2cnnn2)cc1 (configuration not stated)
O=C(CN1C(=O)c2ccccc2C1=O)NCc1ccc(C(=O)O)cc1 -0.02
O=C(COc1coc(CN2CCN(c3ccccc3)CC2)cc1=O)N1CCc2ccccc21
COc1ccccc1C(=O)NC(=O)COC(=O)C1CC1
CCOC(=O)CN(C)Cc1c[nH]c2ccccc12
CC(OC(=O)CCCOc1ccccc1)C(=O)Nc1ccc(Cl)cn1 (configuration not stated)
Cc1ccc(Cc2nnc(SCC(=O)Nc3ccc(C)cc3C)[nH]c2=O)cc1
CCOC(=O)c1cnc2nc(SCc3ccccc3Cl)[nH]n2c1=O -0.81
CCCn1nc(C(=O)NNC(=O)CSCC(=O)Nc2cc(C)on2)c2ccccc2c1=O -2.13
O=C(CN1CCCCCC1)N1c2ccccc2Sc2ccc(C(F)(F)F)cc21 -3.82
CC(Oc1ccc(Br)cc1)C(=O)NCC(c1ccco1)N1CCCCC1 (configuration not stated) -2.11
Cc1ccnc(NC(=O)CCC(=O)N(CC(=O)NCc2ccccc2)Cc2ccco2)c1 -0.05
Cc1nc2ccccc2c(C)c1C(=O)c1ccc(F)cc1 -1.04
CCOC(=O)CSC1=C(C#N)C(c2ccco2)C(C(=O)OCc2ccccc2)=C(C)N1 (configuration not stated) -2.55
CCCCn1c(N)c(N(CCOC)C(=O)CSCC(=O)Nc2cccc(C)c2)c(=O)[nH]c1=O
CC(C)N(C(=O)c1ccc(-c2ccccc2F)cc1)C(C)C -1.82
COc1cc(C(=O)N(C)Cc2cccc(OC)c2OC)ccc1OCC(=O)Nc1cccc(C(F)(F)F)c1 -4.11
Cc1ccc(CNS(=O)(=O)CCNC(=O)c2ccccc2)cc1
CCCCCC(=O)N1CCN(S(=O)(=O)c2ccc3c(c2)OCCCO3)CC1 -1.36
Cc1ccc(S(=O)(=O)NCCC(=O)OCC(=O)N(C)c2ccccc2)cc1
c1ccc(-c2cc(N3CCCCC3)c3ccccc3n2)cc1 -0.16
COC(=O)c1ccc(N2CCOCC2)c(NC(=O)c2ccc(Br)o2)c1
CCOc1cc(N2CCOCC2)c(OCC)cc1NC(=O)COc1cccc2cccnc12 -3.14
CCOC(=O)c1c(NC(=O)C(C)Sc2c[nH]c3ccccc23)sc2c1CCC2 (configuration not stated) -4.14
Cc1ccc(N=C2SCCCN2C(=O)c2cccc(N3C(=O)CCC3=O)c2)cc1Cl
CCN(C(=O)CSc1nnc(-c2ccc(OC(F)F)cc2)n1N)C1CCS(=O)(=O)C1 (configuration not stated) -0.14
Nc1cccnc1Sc1ccccc1
COc1ccccc1C(CNC(=O)c1cccc(NS(=O)(=O)c2ccc(Br)cc2)c1)N(C)C (configuration not stated) -0.89
N#Cc1c(NC(=O)CCCN2C(=O)c3ccccc3C2=O)oc(-c2ccccc2)c1-c1ccccc1 -1.14
COc1ccccc1NS(=O)(=O)c1ccc(C(=O)N2CCN(c3ccccc3O)CC2)cc1
CCOC(=O)CSc1nnc(-c2ccco2)n1C
O=S(=O)(Nc1cccc(-c2ccc(N3CCOCC3)nn2)c1)c1ccc(Cl)c(Cl)c1
CCC1(c2ccccc2)NC(=O)N(CC(=O)c2ccc3c(c2)OCO3)C1=O (configuration not stated)
COc1ccc(N2CC(NS(=O)(=O)c3ccc4ccccc4c3)CC2=O)cc1 (configuration not stated) -0.16
CCOC(=O)N1CCN(C(=O)c2nn(-c3ccc(C)cc3)c(=O)c3c2c2ccccc2n3C)CC1
O=C(c1cccc([N+](=O)[O-])c1)N1CCN(Cc2ccccc2)CC1
CN(C(=O)CN1C(=O)NC(C)(CCc2ccccc2)C1=O)c1ccccc1 (configuration not stated)
O=C(Cc1ccccc1)N1N=C(c2ccncc2)CC1(O)C(F)(F)F (configuration not stated)
CNS(=O)(=O)c1cccc(C(=O)NCC2CCCCC2)c1
Cc1cccc(-c2nc(Nc3ccc(O)cc3)c3ccccc3n2)c1 -3.05

B-score, active:
Cc1cccc(C(=O)OC(C)C(=O)NC2CCCc3ccccc32)c1O (configuration not stated) -7.78
CC12CCC(C(=O)N3CCN(c4ncccn4)CC3)(c3nc4ccccc4nc31)C2(C)C (configuration not stated) -6.6
CSCc1cc(N(C)C)nc(SCc2ccc(Cl)cc2Cl)n1 -9.71
O=C(c1cc(-c2ccc(Cl)s2)nc2ccccc12)N1CCOCC1 -6
Cc1cc2oc3ccc(NCCC4CCCN4C)cc3c(=O)c2cc1C (configuration not stated) -6.02
Cc1cc(C(=O)Nc2ccccc2N2CCOCC2)c2ccccc2n1 -6.19
CC1=CC(C)(C)Nc2ccc(OC(=O)C(Cc3ccccc3)N3C(=O)C4CCCCC4C3=O)cc21 (configuration not stated) -7.42
Cc1cc(C)c2[nH]c(=O)c(C(c3nnnn3Cc3ccc4c(c3)OCO4)N3CCCC3)cc2c1 (configuration not stated) -6.38
Cc1ccc(-c2cnc(NC(=O)CCC(=O)N(C)Cc3ccccc3)n2C)cc1 -7.93
CCN(CC)CCOc1ccc2c(c1)C(=NNC(=O)c1ccccn1)c1cc(OCCN(CC)CC)ccc1-2 -7.1
CN(Cc1ccccc1F)C(=O)C(Cc1ccccc1)NC(=O)c1ccccc1 (configuration not stated) -7.91
Cc1ccccc1C(=O)Nc1ccccc1Sc1ccccc1 -8.36
O=C(Nc1ccccc1[N+](=O)[O-])C1C(c2ccccc2)=C1c1ccccc1 -5.88
Cc1cccc(N2CCN(C(c3ccc(N(C)C)cc3)c3nnnn3C(C)(C)C)CC2)c1C (configuration not stated) -6.02
Cc1ccc(C2=N/C(=C\c3ccc(OS(=O)(=O)c4ccc(C)cc4)cc3)C(=O)O2)cc1 -7.24
CN(C)Cc1ccccc1C1(O)c2ccccc2CSc2ccccc21 (configuration not stated) -7.67
CCc1noc(C)c1C(=O)Oc1ccc(N(C)S(=O)(=O)c2ccc(C)c(C)c2)cc1 -6.86
CCC(C)n1c(-c2cc(OC)c(OC)c(OC)c2)nc2nc3ccccc3nc21 (configuration not stated) -6.81
CC1CCC(NC(=O)C2c3ccccc3C(=O)N2Cc2ccc3c(c2)OCO3)CC1 (configuration not stated) -6.13
O=C(Nc1ccccc1Cl)/C(Cl)=C(\Cl)S(=O)c1ccccc1 (configuration not stated) -9.85
O=C(CNCCC1=CCCCC1)Nc1ccccc1N1CCCCCC1 -8.12
